Source: PubChem
A selection: hits, their analogues and other compounds. The true share with any hit is near 19%.
uPA generation: inhibitors of cell surface uPA generation; hit rate 0.31% among 330,000; cell surface uPA generation assay, qHTS; Potency, µM (doses to about 38.3 µM), for the others: at the highest dose activity change, negative = inhibition, most hits filed as inhibitors; active = well fitted inhibition curve with a large enough effect; inconclusive = small, poorly fitted or top-dose-only effect; inactive = no such curve, though single readings can be large or run the other way; tested in mouse RAW 264.7 cells; note: potency is the fitted concentration of half-maximal effect; nearly all actives have a fitted effect of over 55% in size
TDP1 cell CPT: growth inhibition of DT40 Tdp1-/-;hTDP1 cells with camptothecin (screen for TDP1 inhibitors); chicken DT40 Tdp1-/-;hTDP1 cells + 20 nM CPT, ATP luminescence, 48 h; AID 686979; hit rate 12% among 420,000; Potency, µM (titrated, usually from 46.2 µM), for inactives: at the highest dose activity change, negative = growth inhibition, hits mostly inhibitors; note: potency is the fitted concentration of half-maximal effect; nearly all actives have a fitted effect of over 55% in size
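Chicken DT40 Tdp1-/- cells complemented with human TDP1, 400 cells/well, exposed to compounds plus 20 nM camptothecin for at least 48 h at 37 C; viability read as ATP content by CellTiter-Glo luminescence.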
HT1080 IDH1KD tx: HT-1080 IDH1 knockdown cell toxicity (counter line). HT-1080 IDH1 knockdown viability, ATP luminescence, 48 h. Potency, µM (doses to about 46.1 µM), for inactives: top-dose activity, negative = toxicity, most hits filed as cytotoxic. hit rate 2% among 360,000;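 note: potency is the fitted concentration of half-maximal effect; 0% = DMSO wells and -100% = cell-free medium wells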
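Using the IDH1-knockdown HT-1080 line run in the same batch and compound series as the NT line, viability after 48 h at 37 °C was determined by CellTiter-Glo luminescence and expressed as % activity.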
IL1B secr inh: blocks inflammasome-driven IL-1 beta release; THP-1 LPS/ATP IL-1B secretion, AlphaLISA, 16 h; hits give low values; activity change, % at 57.5 µM; hit rate 4.7% among 360,000; AID 743279; in the data active = activity change below about -50%; inconclusive = mostly about -30% to -49%
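THP-1 cells pretreated 1 hr with compounds (up to 57.5 uM final), then stimulated with LPS (250 ng/mL final) plus ATP (1.25 mM final); secreted IL-1B measured by AlphaLISA after 16 hr, decreased signal indicating inhibition.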
HT1080-NT tox: kills 2HG-producing HT-1080-NT fibrosarcoma cells; HT-1080-NT fibrosarcoma viability, CellTiter-Glo ATP luminescence, 48 h; Potency, µM (doses to about 46.1 µM), inactives show at the top dose activity, negative = less viability, usual class: cytotoxic; hit rate 1.6% among 360,000; AID 686970;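 note: NT is the 2HG producing partner of a matched IDH1 knockdown line; potency is the fitted concentration of half-maximal effect; 0% = DMSO-treated cells and -100% = media-only wells without cells; nearly all actives have a fitted effect of over 55% in size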
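750 cells/well, RPMI + 5% FBS; 2 h settle, compound pin-transfer, 48 h at 37 degrees C. CellTiter-Glo 10 min RT, luminescence. Normalized to DMSO and media-only wells.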
TDP1 cell noCPT: qHTS for Inhibitors of human tyrosyl-DNA phosphodiesterase 1 (TDP1): qHTS in cells in absence of CPT; DT40 Tdp1-/- hTDP1 cells, no CPT, ATP luminescence, 48 h; Potency, µM (top dose mostly 46.2 µM), for the others: at the top dose activity change, negative = growth inhibition, hits mostly inhibitors; hit rate 15% among 420,000; AID 686978, 2013; note: potency is the fitted concentration of half-maximal effect; nearly all actives have a fitted effect of over 55% in size
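Chicken DT40 Tdp1-/- cells complemented with human TDP1, screened without camptothecin (DMSO vehicle only), 400 cells/well. Compounds pin-transferred, cells incubated at 37 °C for at least 48 hr. Growth read as ATP-dependent luminescence (CellTiter-Glo, 30 min at RT).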
* marks the source's active call; other numbers are inactive results; ? = inconclusive; . = no result given; [ ] = dose if it differs, or a comment. Unless noted, calls come from the whole dose curve; as a rule, active = well fitted curve in the direction sought with a large enough effect; inconclusive = small, poorly fitted or top-dose-only effect, or another doubt; inactive = no such curve, though single readings can be large; an effect the other way counts as inactive or inconclusive. Unless noted, % is set by controls: 0 for no effect and ±100 for the full control effect.

SMILES	uPA generation	TDP1 cell CPT	HT1080 IDH1KD tx	IL1B secr inh	HT1080-NT tox	TDP1 cell noCPT
COc1ccc(/C=C/C(=O)OCC(=O)N2CCCCCC2)c(OC)c1	-10.2%	?	-1.5%	-18.2	-0.4%	?
COc1nc2c(C)cccc2cc1-c1noc(-c2ccco2)n1	3.1%	-43.1%	-3.1%	4.6	-2.3%	0.146µM*
O=C(O)c1ccccc1CC(CCc1ccccc1)C(=O)O (configuration not stated)	1.2%	-4.1%	0.8%	4.6	-0.6%	-12.7%
CCOc1cccc2sc(N(CCN(C)C)C(=O)c3ccc4ccccc4c3)nc12	-4.2%	?	-6.8%	-100.9*	1.6%	?
C=CCN1C(=O)c2ccc(C(=O)OCC(=O)N3CCN(c4ccccc4)CC3)cc2C1=O	-1.7%	-6.0%	-4.0%	16.2	-3.1%	-13.4%
O=C(C1CC1)N1CCN(c2nc3ccccc3s2)CC1	-27.7%	-23.5%	0.0%	-10.5	0.0%	-11.2%
Cc1nn(C)c(=O)c(N)c1-c1cc(-c2ccc(Cl)c(Cl)c2)n[nH]1	2.6%	13µM*	-6.9%	103.2	-18.2%	6.51µM*
O=C1NC[C@H](Cc2ccc(O)cc2)N(C[C@@H]2CCCN2C[C@H](Cc2ccccc2)N2C[C@H](Cc3ccc(O)cc3)N(CCc3ccccc3)C(=O)C2=O)C1=O	.	?	-16.2%	?	-17.1%	18.4µM*
CSc1ccc(CCNC(=O)Cn2ncn3c(cc4ccccc43)c2=O)cc1	.	-19.2%	.	.	.	-12.1%
O=C(Nc1ccccc1)c1cc(-c2ccccc2Cl)no1	3.5%	16.4µM*	13.3%	4.6	17.9%	16.4µM*
Cc1cccc(Cn2cc3c(=O)n(Cc4cccc(F)c4)nc-3c3ccccc32)c1	-0.2%	-20.9%	-3.7%	21.5	-0.7%	-24.1%
Cc1nn(CCCC(=O)Nc2sc3c(c2C#N)CCC3)c(C)c1[N+](=O)[O-]	9.1%	-27.7%	-0.1%	-6.1	-4.1%	?
Cc1cc(NC(=O)COC(=O)C2CC(=O)N(c3ccccc3Cl)C2)no1 (configuration not stated)	-6.4%	7.7%	-2.5%	-2.6	-2.3%	-18.7%
COc1cccc2[nH]c3c(N4CCc5ccccc5C4)ncnc3c12	-4.3%	?	-13.2%	?	-11.6%	20.6µM*
CCOc1cc(C2NC(=O)c3c(sc4c3CCN(C)C4)N2)ccc1OC(=O)c1ccc(Br)cc1 (configuration not stated)	.	3.7%	.	.	.	3.5%
COc1ccc(OC)c(Nc2ncnc3c2cnn3-c2cccc(C)c2)c1	?	5.17µM*	7.08µM*	6.2	7.08µM*	4.61µM*
CCN(CCCNC(=O)c1cc(Nc2ccccc2OC)nc2ccccc12)c1cccc(C)c1	.	20.6µM*	.	.	.	7.31µM*
CNc1cc(C)nc(-n2nc(C)cc2C)n1	-4.3%	5.8µM*	-1.9%	0.0	4.7%	5.17µM*
O=C(NCc1ccccn1)c1cc(-c2ccccc2)nc2ccccc12	2.0%	4.6%	20.1%	-1.6	10.3%	-2.9%
O=C(Nc1ccc2oc(-c3cccnc3)nc2c1)c1ccc(-c2ccccc2)o1	.	11.6µM*	.	.	.	9.2µM*
O=C1c2ccccc2[C@@H]2CC(O)C(O)CCN12 (some centres not stated)	23.7%	-12.2%	8.2%	0.2	8.2%	-8.2%
O=c1c2ccccc2sn1-c1cc(S(=O)(=O)N2CCOCC2)ccc1N1CCOCC1	-3.5%	4.47µM*	?	-101.8*	?	4.47µM*
CCCCC1S/C(=N/N=C/c2ccco2)NC1=O (configuration not stated)	1.3%	16.4µM*	12.3%	3.4	21.3%	?
Brc1ccc2c(c1)C(C1=NCCN1)c1ccccc1CS2 (configuration not stated)	0.501µM*	7.31µM*	1.03µM*	?	0.82µM*	5.8µM*
OCC[C@@H]1C[C@H](O)[C@@H](O)[C@@]2(OCCCc3cc(C(F)(F)F)ccc32)O1	.	-6.2%	12.8%	-5.8	6.3%	-8.6%
SMILES	uPA generation	TDP1 cell CPT	HT1080 IDH1KD tx	IL1B secr inh	HT1080-NT tox	TDP1 cell noCPT
O=C(NCc1ccccc1)C(C1CC1)n1c(CSCCOc2ccccc2)nc2ccccc21 (configuration not stated)	.	?	?	-15.8	?	16.4µM*
C[n+]1ccc(/C=C/c2ccc(Br)cc2)cc1	-6.2%	1.8%	-3.5%	?	3.1%	-12.1%
CCCn1c(SCC(=O)NCc2ccc(OC)cc2)n[nH]c1=O	3.0%	4.3%	11.4%	22.5	13.8%	-3.7%
COc1ccc(Nc2cc(C(=O)NCCCN3CCN(C)CC3)c3ccccc3n2)cc1OC	-1.9%	-14.6%	-2.0%	?	-2.0%	-18.2%
COc1ccc(CCN(C)c2ccc(C(N)=O)cc2[N+](=O)[O-])cc1OC	-11.4%	29.1µM*	-7.6%	-20.3	0.3%	-14.9%
CCN1CCN(C(=O)C2CCCN(S(=O)(=O)c3cc(Cl)ccc3Cl)C2)CC1 (configuration not stated)	-20.4%	-21.9%	-4.8%	-7.8	0.5%	-18.5%
C[C@H](CO)N1C[C@H](C)[C@@H](CN(C)C(=O)C2CCOCC2)Oc2ncc(Br)cc2C1=O	.	12.4%	4.2%	5.4	10.7%	-2.0%
O=C(CSc1nc2ncc(Cl)cc2[nH]1)N1CCC(Cc2ccccc2)CC1	-1.8%	-29.6%	-1.7%	-0.2	-8.8%	-8.4%
Cc1c(NC(=O)C(F)(F)F)ccc2nc3c(=O)n(C)c(=O)n(C)c3nc12	.	?	.	.	.	16.4µM*
COc1ccc(CC(=O)Nc2c(C(=O)Nc3ccccc3F)oc3ccccc23)cc1	.	0.0%	.	.	.	-23.6%
COC(=O)Cn1cnc2c(Cl)nc(F)nc21	?	13µM*	-20.0%	-89.6*	-14.5%	16.4µM*
Nc1cc(S(=O)(=O)N2CCCCC2)ccc1Oc1ccc(Cl)cc1	-6.0%	?	?	-14.1	0.3%	8.2µM*
CCCCN(C=O)c1c(CC)nc2c(OCCOc3ccccc3)cccn12	.	?	-17.0%	-18.3	-17.1%	20.6µM*
COc1ccc(NC(=S)N2CCN(C(c3ccccc3)c3ccccc3)CC2)c(OC)c1	0.7%	14.6µM*	?	-59.4*	-1.6%	18.4µM*
Cc1cc(C)c(NC(=O)C2CCN(S(C)(=O)=O)CC2)c(C)c1	.	-20.0%	4.2%	10.5	0.9%	-16.8%
COCC(=O)Nc1nnc(-c2ccc(C(C)(C)C)cc2)s1	?	-23.8%	-4.2%	0.0	-8.3%	-16.8%
